In publication PMC7862700, “An all-to-all approach to the identification of sequence-specific readers for epigenetic DNA modifications on cytosine” one finds binding signal data, which are given here for 1 sequence.

Common to all, as to assay: DAPPL (digital affinity profiling via proximity ligation, sequencing); 10 mM Tris-HCl pH 7.5, 50 mM NaCl, 1 mM DTT, 4% glycerol, room temperature, 30 min; GST-TFs on glutathione beads, 16-mer random dsDNA library, 0.1% formaldehyde crosslink after washing; high values mean tight binding
Common to all, as to details: protein: recombinant; tags: N-terminal GST; dsDNA, one strand shown

The target of one experiment is T1, FLI1 (Homo sapiens, UniProt Q01543 1-452).
T1 sequence: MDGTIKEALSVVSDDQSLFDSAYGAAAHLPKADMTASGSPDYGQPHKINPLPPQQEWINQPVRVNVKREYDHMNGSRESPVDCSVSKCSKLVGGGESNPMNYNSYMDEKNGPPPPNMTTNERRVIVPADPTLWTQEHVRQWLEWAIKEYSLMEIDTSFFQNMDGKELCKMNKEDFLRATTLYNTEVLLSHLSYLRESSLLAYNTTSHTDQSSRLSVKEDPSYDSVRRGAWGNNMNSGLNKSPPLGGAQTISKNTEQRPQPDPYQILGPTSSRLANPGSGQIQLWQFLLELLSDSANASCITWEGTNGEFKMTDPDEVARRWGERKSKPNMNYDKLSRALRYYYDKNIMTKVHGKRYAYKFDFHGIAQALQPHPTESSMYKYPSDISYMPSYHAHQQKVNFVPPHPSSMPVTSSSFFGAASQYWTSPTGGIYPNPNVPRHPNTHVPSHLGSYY
A digest of the protocol:
(§1)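 Human transcription factors fused to GST were expressed in yeast, captured on glutathione beads, given DNA barcodes and pooled with a GST-only negative control. Pools were incubated with 200 nmole of a 16-mer random double-stranded DNA library in Tris/NaCl/DTT/glycerol buffer at room temperature for 30 min. They were then washed, crosslinked with 0.1% formaldehyde, proximity-ligated (BsaI/T4 ligase, 1 h, 37 °C), PCR-amplified and sequenced on an Illumina NextSeq500. Binding signal is each 6-mer's read frequency for a factor divided by its frequency for the GST control.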

The target of another experiment is T2, ELK1 (Homo sapiens, UniProt P19419 1-428).
T2 sequence: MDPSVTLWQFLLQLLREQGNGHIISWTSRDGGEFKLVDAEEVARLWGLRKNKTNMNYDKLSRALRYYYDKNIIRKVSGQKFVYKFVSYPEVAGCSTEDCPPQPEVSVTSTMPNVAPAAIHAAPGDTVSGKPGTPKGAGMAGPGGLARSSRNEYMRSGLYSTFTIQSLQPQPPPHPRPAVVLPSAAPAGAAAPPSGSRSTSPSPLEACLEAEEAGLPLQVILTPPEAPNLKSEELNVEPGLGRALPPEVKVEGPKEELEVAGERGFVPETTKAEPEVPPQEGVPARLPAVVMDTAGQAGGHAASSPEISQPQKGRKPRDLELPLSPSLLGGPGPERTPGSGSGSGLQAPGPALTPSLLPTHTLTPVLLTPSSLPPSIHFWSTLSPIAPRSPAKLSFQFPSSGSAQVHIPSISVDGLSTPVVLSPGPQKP
In short, it runs like this: as §1

For another experiment, the target named is T3, GABPA (Homo sapiens, UniProt Q06546 1-454).
T3 sequence: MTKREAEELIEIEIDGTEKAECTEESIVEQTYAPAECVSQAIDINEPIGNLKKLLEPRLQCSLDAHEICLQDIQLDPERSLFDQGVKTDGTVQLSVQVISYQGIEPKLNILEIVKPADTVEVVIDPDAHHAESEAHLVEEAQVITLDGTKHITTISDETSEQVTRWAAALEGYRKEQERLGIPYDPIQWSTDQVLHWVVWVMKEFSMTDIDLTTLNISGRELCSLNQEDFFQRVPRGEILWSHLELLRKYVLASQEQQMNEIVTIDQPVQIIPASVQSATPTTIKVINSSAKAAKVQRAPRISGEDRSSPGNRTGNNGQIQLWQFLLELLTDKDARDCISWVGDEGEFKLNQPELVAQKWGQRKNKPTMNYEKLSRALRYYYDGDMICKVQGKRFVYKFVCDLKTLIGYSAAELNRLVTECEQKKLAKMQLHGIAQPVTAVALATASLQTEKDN
A digest of the protocol: as §1

For another experiment, the target named is T4, ERG (Homo sapiens, UniProt P11308 1-479).
T4 sequence: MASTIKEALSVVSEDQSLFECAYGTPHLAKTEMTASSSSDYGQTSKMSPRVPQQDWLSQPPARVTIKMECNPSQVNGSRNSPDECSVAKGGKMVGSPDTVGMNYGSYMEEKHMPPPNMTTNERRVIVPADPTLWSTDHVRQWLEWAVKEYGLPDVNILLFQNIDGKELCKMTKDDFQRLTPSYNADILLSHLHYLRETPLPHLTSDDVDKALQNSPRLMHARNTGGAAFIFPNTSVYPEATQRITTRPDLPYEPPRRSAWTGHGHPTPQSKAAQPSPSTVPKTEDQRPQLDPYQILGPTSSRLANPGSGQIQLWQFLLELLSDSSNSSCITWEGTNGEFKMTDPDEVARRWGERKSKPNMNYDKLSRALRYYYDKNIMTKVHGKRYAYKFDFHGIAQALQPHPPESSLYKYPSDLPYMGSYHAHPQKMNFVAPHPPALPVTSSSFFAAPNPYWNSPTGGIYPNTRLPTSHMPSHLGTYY
A digest of the protocol:
as §1

The next experiment deals with ELF1 (Homo sapiens, UniProt P32519 1-619). A digest of the protocol: as §1
Another experiment addresses T5, EHF (Homo sapiens, UniProt Q9NZC4 1-300).
T5 sequence: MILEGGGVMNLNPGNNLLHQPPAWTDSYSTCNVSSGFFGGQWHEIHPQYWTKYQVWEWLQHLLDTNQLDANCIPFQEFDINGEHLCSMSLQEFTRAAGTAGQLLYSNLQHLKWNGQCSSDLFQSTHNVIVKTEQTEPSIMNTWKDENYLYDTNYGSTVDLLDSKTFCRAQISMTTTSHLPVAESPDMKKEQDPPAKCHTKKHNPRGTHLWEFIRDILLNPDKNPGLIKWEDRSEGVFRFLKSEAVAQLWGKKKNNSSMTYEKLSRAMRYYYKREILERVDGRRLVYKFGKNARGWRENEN
A digest of the protocol: as §1

A further experiment addresses SPIB (Homo sapiens, UniProt Q01892 1-262). A digest of the protocol:
as §1

A further experiment concerns the target T6, ELK3 (Homo sapiens, UniProt P41970 1-407).
T6 sequence: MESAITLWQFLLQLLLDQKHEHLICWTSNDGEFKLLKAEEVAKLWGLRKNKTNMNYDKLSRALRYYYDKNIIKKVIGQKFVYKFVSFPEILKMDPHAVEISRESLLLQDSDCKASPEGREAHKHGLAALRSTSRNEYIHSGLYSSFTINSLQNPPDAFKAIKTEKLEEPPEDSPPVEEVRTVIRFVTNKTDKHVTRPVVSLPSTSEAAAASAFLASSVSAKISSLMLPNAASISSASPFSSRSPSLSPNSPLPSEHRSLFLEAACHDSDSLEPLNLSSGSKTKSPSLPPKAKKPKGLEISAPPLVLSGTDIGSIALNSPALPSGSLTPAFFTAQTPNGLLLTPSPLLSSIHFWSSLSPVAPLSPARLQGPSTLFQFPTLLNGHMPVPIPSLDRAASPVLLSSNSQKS
A digest of the protocol: as §1

The target in another experiment is ELF4 (Homo sapiens, UniProt Q99607 1-663). In short, it runs like this:
as §1

The next experiment addresses T7, ELK4 (Homo sapiens, UniProt P28324-2 1-405).
T7 sequence: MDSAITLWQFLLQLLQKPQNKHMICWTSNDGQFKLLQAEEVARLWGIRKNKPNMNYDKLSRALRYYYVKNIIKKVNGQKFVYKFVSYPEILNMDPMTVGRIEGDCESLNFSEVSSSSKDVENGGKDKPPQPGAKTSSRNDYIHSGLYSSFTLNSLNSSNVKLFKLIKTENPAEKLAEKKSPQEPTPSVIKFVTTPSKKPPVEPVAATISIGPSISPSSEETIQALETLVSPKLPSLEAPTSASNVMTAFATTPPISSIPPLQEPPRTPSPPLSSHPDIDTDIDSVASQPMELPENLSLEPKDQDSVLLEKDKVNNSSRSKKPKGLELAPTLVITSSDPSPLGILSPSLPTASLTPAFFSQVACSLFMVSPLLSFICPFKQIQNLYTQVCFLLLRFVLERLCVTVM
In short, it runs like this: as §1

The target in a further experiment is T8, ETV2 (Homo sapiens, UniProt O00321 1-342).
T8 sequence: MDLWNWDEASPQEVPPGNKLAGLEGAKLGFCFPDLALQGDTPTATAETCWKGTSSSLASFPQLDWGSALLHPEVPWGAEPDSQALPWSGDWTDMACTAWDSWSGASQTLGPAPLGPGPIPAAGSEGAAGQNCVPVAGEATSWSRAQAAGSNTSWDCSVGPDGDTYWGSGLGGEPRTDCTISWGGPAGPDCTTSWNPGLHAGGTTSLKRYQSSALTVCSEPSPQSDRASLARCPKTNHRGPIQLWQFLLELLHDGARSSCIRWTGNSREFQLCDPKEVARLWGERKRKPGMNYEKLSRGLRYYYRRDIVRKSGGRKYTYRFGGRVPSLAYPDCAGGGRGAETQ
A digest of the protocol: as §1

For a further experiment, the target named is T9, ELF3 (Homo sapiens, UniProt P78545 1-371).
T9 sequence: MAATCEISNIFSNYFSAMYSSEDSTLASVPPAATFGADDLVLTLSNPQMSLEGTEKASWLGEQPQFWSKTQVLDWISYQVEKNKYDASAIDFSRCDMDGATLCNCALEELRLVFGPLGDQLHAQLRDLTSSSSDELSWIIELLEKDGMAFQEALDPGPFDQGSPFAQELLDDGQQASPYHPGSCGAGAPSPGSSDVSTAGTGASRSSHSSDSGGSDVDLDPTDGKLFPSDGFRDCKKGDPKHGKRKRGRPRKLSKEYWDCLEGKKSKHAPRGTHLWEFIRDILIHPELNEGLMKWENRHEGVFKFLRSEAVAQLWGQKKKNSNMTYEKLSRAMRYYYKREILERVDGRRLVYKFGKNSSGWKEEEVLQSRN
A digest of the protocol:
as §1

A further experiment has as its target T10, ERF (Homo sapiens, UniProt P50548 1-548).
T10 sequence: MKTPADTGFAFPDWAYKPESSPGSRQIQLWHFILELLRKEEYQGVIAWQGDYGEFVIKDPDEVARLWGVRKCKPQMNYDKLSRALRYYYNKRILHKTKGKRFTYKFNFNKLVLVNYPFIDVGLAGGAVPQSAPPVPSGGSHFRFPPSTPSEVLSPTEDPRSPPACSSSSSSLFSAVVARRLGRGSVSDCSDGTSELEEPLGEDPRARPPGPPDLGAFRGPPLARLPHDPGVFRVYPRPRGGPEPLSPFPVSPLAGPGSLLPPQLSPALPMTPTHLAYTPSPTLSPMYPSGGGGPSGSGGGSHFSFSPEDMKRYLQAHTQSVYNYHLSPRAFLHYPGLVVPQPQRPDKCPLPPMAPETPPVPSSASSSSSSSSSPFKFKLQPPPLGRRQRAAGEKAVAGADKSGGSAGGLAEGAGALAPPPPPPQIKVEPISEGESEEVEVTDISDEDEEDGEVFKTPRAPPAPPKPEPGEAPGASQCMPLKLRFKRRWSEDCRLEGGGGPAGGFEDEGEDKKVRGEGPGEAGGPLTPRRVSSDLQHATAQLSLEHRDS
A digest of the protocol:
as §1

A further experiment deals with T11, ETV3L (Homo sapiens, UniProt Q6ZN32 1-361).
T11 sequence: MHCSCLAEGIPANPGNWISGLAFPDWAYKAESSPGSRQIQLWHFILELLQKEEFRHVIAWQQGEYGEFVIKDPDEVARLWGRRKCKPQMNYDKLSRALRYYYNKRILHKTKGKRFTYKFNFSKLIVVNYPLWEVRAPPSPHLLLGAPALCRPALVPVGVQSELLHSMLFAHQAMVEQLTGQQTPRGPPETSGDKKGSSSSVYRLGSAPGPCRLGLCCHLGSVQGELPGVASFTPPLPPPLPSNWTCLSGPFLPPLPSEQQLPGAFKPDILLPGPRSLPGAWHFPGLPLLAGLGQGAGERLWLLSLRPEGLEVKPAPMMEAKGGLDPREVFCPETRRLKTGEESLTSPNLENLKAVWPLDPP
In short, it runs like this:
as §1

A further experiment deals with T12, ETV7 (Homo sapiens, UniProt Q9Y603 1-341).
T12 sequence: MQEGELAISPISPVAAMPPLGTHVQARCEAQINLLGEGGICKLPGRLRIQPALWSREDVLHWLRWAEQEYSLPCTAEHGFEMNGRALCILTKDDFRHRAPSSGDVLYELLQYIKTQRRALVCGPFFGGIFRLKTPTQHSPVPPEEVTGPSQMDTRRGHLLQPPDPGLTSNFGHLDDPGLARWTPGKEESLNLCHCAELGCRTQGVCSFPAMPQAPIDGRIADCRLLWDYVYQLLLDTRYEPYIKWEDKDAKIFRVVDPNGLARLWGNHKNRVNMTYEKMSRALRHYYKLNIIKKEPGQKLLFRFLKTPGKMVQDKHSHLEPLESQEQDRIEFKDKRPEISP
A digest of the protocol: as §1

The target in the next experiment is ETV6 (Homo sapiens, UniProt P41212 1-452). In short, it runs like this:
as §1

Chain of ELF1 (P32519 whole entry): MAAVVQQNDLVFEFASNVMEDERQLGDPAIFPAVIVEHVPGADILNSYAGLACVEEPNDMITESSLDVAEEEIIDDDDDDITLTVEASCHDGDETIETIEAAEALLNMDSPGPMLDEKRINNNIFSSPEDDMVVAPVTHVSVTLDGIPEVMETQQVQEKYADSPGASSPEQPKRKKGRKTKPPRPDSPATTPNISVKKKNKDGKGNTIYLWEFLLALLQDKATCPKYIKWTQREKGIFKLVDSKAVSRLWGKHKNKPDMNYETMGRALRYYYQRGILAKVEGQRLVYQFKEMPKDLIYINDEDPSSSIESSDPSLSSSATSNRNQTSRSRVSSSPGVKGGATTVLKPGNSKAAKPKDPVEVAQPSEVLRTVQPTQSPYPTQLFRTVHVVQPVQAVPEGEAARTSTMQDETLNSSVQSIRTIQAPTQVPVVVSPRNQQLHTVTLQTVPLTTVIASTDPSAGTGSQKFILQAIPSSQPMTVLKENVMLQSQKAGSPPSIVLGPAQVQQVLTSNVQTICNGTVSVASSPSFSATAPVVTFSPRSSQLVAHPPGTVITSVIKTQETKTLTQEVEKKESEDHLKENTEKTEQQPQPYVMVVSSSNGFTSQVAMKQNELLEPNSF
Chain of ELF4 (Q99607 whole entry): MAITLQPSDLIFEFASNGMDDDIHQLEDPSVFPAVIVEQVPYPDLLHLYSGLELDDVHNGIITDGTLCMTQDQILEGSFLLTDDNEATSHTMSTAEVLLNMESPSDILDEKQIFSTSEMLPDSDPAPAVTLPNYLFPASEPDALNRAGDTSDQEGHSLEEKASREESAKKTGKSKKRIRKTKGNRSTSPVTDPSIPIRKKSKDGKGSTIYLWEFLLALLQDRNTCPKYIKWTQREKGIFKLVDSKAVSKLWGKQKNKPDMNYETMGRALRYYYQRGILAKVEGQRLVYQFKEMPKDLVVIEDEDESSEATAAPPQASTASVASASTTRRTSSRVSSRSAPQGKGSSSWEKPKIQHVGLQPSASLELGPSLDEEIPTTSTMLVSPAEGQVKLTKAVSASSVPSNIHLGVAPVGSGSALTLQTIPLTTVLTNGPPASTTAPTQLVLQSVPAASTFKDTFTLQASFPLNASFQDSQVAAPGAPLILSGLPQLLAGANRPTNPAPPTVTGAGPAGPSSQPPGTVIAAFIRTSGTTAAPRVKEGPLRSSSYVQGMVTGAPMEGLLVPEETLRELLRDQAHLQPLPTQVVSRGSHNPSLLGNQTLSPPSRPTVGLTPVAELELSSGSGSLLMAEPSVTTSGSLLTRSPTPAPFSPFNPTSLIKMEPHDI
Chain of SPIB (Q01892 whole entry): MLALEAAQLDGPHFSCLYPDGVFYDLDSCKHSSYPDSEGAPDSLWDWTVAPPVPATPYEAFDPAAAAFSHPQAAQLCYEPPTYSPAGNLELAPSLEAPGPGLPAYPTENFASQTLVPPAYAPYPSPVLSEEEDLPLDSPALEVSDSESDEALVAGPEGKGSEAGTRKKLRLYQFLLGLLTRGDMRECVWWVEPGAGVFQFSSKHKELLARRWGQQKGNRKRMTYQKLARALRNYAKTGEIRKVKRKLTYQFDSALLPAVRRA
Chain of ETV6 (P41212 whole entry): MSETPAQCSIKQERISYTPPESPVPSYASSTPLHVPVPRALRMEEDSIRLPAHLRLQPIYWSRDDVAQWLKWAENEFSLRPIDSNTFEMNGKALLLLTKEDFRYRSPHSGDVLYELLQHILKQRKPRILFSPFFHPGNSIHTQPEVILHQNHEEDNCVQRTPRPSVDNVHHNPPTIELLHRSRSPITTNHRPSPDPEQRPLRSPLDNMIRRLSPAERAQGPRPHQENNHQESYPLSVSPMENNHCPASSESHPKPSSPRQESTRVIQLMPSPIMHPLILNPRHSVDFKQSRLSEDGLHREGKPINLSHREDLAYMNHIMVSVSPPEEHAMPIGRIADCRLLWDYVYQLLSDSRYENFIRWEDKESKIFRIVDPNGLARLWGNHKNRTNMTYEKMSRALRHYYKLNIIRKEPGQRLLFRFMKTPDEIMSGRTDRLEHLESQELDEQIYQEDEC

With TTGACG, the binding signal with FLI1 was 1.19 fold enrichment (6-mer frequency, TF over GST control); with ELK1 it was 1.16 fold enrichment (6-mer frequency, TF over GST control); in the experiment with GABPA, 1.08 fold enrichment (6-mer frequency, TF over GST control); in the experiment with ERG it was 1.06 fold enrichment (6-mer frequency, TF over GST control); with ELF1 it was 1.1 fold enrichment (6-mer frequency, TF over GST control); in the experiment with EHF, 1.2 fold enrichment (6-mer frequency, TF over GST control). Also, the binding signal in the experiment with SPIB is 1.11 fold enrichment (6-mer frequency, TF over GST control); with ELK3, 1.08 fold enrichment (6-mer frequency, TF over GST control); with ELF4 it was 1.15 fold enrichment (6-mer frequency, TF over GST control); with ELK4, 1.21 fold enrichment (6-mer frequency, TF over GST control); with ETV2 it was 1.23 fold enrichment (6-mer frequency, TF over GST control); in the experiment with ELF3, 1.21 fold enrichment (6-mer frequency, TF over GST control). The binding signal is 1.27 fold enrichment (6-mer frequency, TF over GST control) with ERF; 1.12 fold enrichment (6-mer frequency, TF over GST control) with ETV3L; 1.19 fold enrichment (6-mer frequency, TF over GST control) in the experiment with ETV7; 1.15 fold enrichment (6-mer frequency, TF over GST control) in the experiment with ETV6.
